TDP1 cell noCPT: qHTS for Inhibitors of human tyrosyl-DNA phosphodiesterase 1 (TDP1): qHTS in cells in absence of CPT; DT40 Tdp1-/- hTDP1 cells, no CPT, ATP luminescence, 48 h; AID 686978, 2013; hit rate 15% among 420,000; Potency, µM (series often up to 46.2 µM), for inactives: top-dose activity change, negative = growth inhibition, usual class: inhibitors; note: potency is the fitted concentration of half-maximal effect; nearly all actives have a fitted effect of over 55% in size
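Chicken DT40 Tdp1-/- cells complemented with human TDP1, screened without camptothecin (DMSO vehicle only), 400 cells/well. Compounds pin-transferred, cells incubated at 37 °C for at least 48 hr. Growth read as ATP-dependent luminescence (CellTiter-Glo, 30 min at RT).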
IL-1B inflam inh: blocks inflammasome-driven IL-1 beta release. THP-1 LPS/ATP IL-1B secretion, AlphaLISA, 16 h; hits give low values. activity change, % at 57.5 µM. hit rate 4.7% among 360,000. AID 743279; in the data active = activity change below about -50%; inconclusive = mostly about -30% to -49%
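Secreted IL-1B measured by AlphaLISA bead assay after 16 h compound exposure of THP-1 cells; compounds (final up to 57.5 uM) added 1 h before LPS (250 ng/mL) and ATP (1.25 mM) stimulation; lower signal means less secretion.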
ELG1 DNA repair: inhibitors of ELG1-dependent DNA repair in HEK293T cells. HEK293T ELG1-luciferase reporter, luminescence, 16 h; DNA damage induced by 5-fluorouridine. Potency, µM (highest dose often 46.1 µM), inactives show at the top dose activity change, negative = inhibition, hits mostly inhibitors. hit rate 2.3% among 330,000. AID 504467; note: potency is the fitted concentration of half-maximal effect; nearly all actives have a fitted effect of over 55% in size
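Overnight (16 hr) co-exposure of 2,000 cells/well to 5-fluorouridine and compound at 37 °C preceded detection. Luciferase was quantified via ONE-Glo luminescence; loss of signal denotes inhibition.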
DT40 TDP1 CPT: growth inhibition of DT40 Tdp1-/-;hTDP1 cells with camptothecin (screen for TDP1 inhibitors); AID 686979; Potency, µM (titrated, usually from 46.2 µM), without a hit: top-dose activity change, negative = growth inhibition, hits mostly inhibitors; chicken DT40 Tdp1-/-;hTDP1 cells + 20 nM CPT, ATP luminescence, 48 h; hit rate 12% among 420,000; note: potency is the fitted concentration of half-maximal effect; nearly all actives have a fitted effect of over 55% in size
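Chicken DT40 Tdp1-/- cells stably complemented with human TDP1 were seeded at 400 cells/well in medium containing 20 nM camptothecin, exposed to pin-transferred compounds, and grown at 37 °C for at least 48 hr. Viability was read as ATP luminescence.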
HT1080-NT tox: kills 2HG-producing HT-1080-NT fibrosarcoma cells; hit rate 1.6% among 360,000; Potency, µM (top dose mostly 46.1 µM), inactives show top-dose activity, negative = less viability, hits mostly cytotoxic; HT-1080-NT fibrosarcoma viability, CellTiter-Glo ATP luminescence, 48 h; AID 686970;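 note: NT is the 2HG producing partner of a matched IDH1 knockdown line; potency is the fitted concentration of half-maximal effect; 0% = DMSO-treated cells and -100% = media-only wells without cells; nearly all actives have a fitted effect of over 55% in size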
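A 48-hour cytotoxicity screen used HT-1080-NT cells plated 2 hours before compound delivery. ATP-based CellTiter-Glo luminescence measured viability, normalized to DMSO and no-cell controls.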
HT1080 IDH1KD tx: toxicity to HT-1080 IDH1 knockdown cells (counter line); HT-1080 IDH1 knockdown viability, ATP luminescence, 48 h; Potency, µM (titrated, usually from 46.1 µM), for inactives: top-dose activity, negative = toxicity, usual class: cytotoxic; hit rate 2% among 360,000; AID 686971;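 note: potency is the fitted concentration of half-maximal effect; 0% = DMSO wells and -100% = cell-free medium wells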
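Cytotoxicity counter-line: IDH1KD HT-1080, 48 h, CellTiter-Glo. Curves classed by r2, magnitude and activity.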
* hit, by the source's call; ? = inconclusive; . = no result given. Hits are enriched below; roughly 19% of the tested compounds scored in any of these assays. Unless noted, calls come from the whole dose curve; as a rule, active = well fitted curve in the direction sought with a large enough effect; inconclusive = small, poorly fitted or top-dose-only effect, or another doubt; inactive = no such curve, though single readings can be large; an effect the other way counts as inactive or inconclusive. Unless noted, % is set by controls: 0 for no effect and ±100 for the full control effect.

SMILES | TDP1 cell noCPT | IL-1B inflam inh | ELG1 DNA repair | DT40 TDP1 CPT | HT1080-NT tox | HT1080 IDH1KD tx
CN(C)c1ccc(CNC(=O)c2cnc3sc(N4CCOCC4)nn3c2=O)cc1 | 1.3% | . | . | -28.9% | . | .
Cc1ccc(-c2cc3nc(NCCc4ccncc4)n(C)c(=O)c3s2)cc1 | ? | -1.3 | . | 23.1µM* | ? | -20.8%
Cc1ccccc1CNC(=O)C(=O)NCC(c1cccs1)S(=O)(=O)c1ccc(Cl)cc1 (stereo not drawn) | 23.1µM* | . | . | ? | . | .
O=C(N1CCN(c2ccccc2F)CC1)C1(c2cccs2)CCOCC1 | 18.4µM* | -16.0 | -6.9% | ? | -18.0% | 14.2%
O=C(NCC(c1ccco1)N1CCCCC1)c1ccc(COc2ccccc2)cc1 (stereo not drawn) | ? | -72.1* | -5.7% | ? | -0.5% | -10.1%
O=S(=O)(N/N=C\c1ccc(-c2ccccc2Cl)o1)c1ccccc1 | 11.2µM* | -16.4 | 0.4% | 11.2µM* | 13.7% | ?
Cc1cc(SCc2ccc([N+](=O)[O-])cc2)nc(=O)[nH]1 | -20.9% | 5.5 | 14.5% | 5.8% | 2.7% | 2.5%
CCOC(=O)c1c(-n2c(C)cc(C=O)c2C)sc2c1CCCC2 | ? | -56.4* | -9.4% | 15.8µM* | -22.2% | ?
Cc1cccc(C)c1NC(=S)NC(=O)c1cccc(Cl)c1 | ? | 5.2 | . | ? | 8.6% | 17.7%
NC(Cc1ccc(C(F)(F)F)cc1)c1csc(Nc2cc(Oc3ccccc3)ncn2)n1 (stereo not drawn) | ? | -88.9* | . | ? | ? | ?
C[C@@H]1CN([C@@H](C)CO)C(=O)c2cc(C#CC3CCCCC3)cnc2O[C@@H]1CN(C)S(=O)(=O)c1ccc(F)cc1 | 14.6µM* | -52.7* | . | 16.4µM* | -29.3% | -28.5%
COc1ccccc1N(C)C | 3.3% | . | . | -2.0% | . | .
CCOC(=O)c1ccc(NC(=S)N2CCSC2c2ccc(OC)cc2)cc1 (stereo not drawn) | ? | 26.4 | 12.7% | -25.2% | 1.2% | 0.5%
COc1cccc(N2CCN(C(=O)CCn3nc(C)c(S(=O)(=O)N4CCCC4)c3C)CC2)c1 | 14.6µM* | . | . | ? | . | .
COc1ccccc1Nc1c2c(nc3ccc(NC(=O)/C=C/c4cccc(OC)c4OC)cc13)CCCC2 | 4.11µM* | . | . | 3.26µM* | . | .
COCCn1c(=O)c(-c2cccs2)nc2cnc(N3CCOCC3)nc21 | 28.8% | . | . | -0.6% | . | .
O=C(COC(=O)/C=C/c1ccc(S(=O)(=O)N2CCc3ccccc32)cc1)NC1CCS(=O)(=O)C1 (stereo not drawn) | ? | -3.5 | 4.4% | -20.6% | 0.0% | 22.7%
CN1CCN(C(=O)CCCN2C(=O)/C(=C/c3ccccc3)SC2=S)CC1 | 16.4µM* | -96.9* | -28.0% | 18.4µM* | ? | ?
Cc1ccc(O)c(NC(=O)C2CC(c3c(F)cccc3Cl)=NO2)c1 (stereo not drawn) | ? | -17.2 | 16.1% | -19.4% | -6.7% | -7.0%
Cc1ccc2c(c1)C1CN(C)CCC1N2C(=S)NC(=O)c1ccc(Br)cc1 (stereo not drawn) | ? | 0.0 | ? | 9.2µM* | 0.6% | -26.4%
O=C(C[n+]1cccc2cc(Cl)ccc21)c1ccc2ccccc2c1 | 3.98µM* | . | . | 5.01µM* | . | .
CN1CCC(=C2c3ccccc3Sc3ccccc32)CC1 | 18.4µM* | ? | . | 7.31µM* | ? | ?
C/C(=N\NC(=O)CC(C)C)c1ccc(N2CCCCC2)cc1 | -14.7% | 13.6 | ? | -17.2% | 3.5% | 1.9%
CC(=O)N/N=C(/C)c1ccc(NC(=O)c2csc(C)c2C)cc1 | -16.3% | -27.7 | ? | -25.8% | 1.5% | 15.9%
O=C(c1cccs1)N1C[C@H](n2cc(C3CC3)nn2)[C@@H](O)C[C@@H]1c1ccc(Cl)cc1 | ? | -18.4 | . | -28.7% | -8.1% | -4.9%
O=c1cnc2cncnc2n1Cc1ccc(F)cc1 | 4.11µM* | . | . | 4.11µM* | . | .

Assay outcomes from PubChem BioAssay.
